About 83,000 compounds went through this panel and 20% of them were active in at least one assay; those are over-represented in the sample as a whole.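 Compound tested at a single concentration for 48 hours in 96-well plates; a percent growth value below 10 was scored as active.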 A number with no mark means an inactive call. Calls of active or inactive are those of the source.
What was measured:
Assay in all cases: NCI-60 one-dose screen, 48 h (100 = growth as untreated, 0 = no growth, -100 = all killed)
Conditions in all cases: 10 µM unless noted
[1] = test system: SK-MEL-2 melanoma
[2] = test system: EKVX NSCLC
[3] = test system: SN12C renal
[4] = test system: UO-31 renal
[5] = test system: TK-10 renal
[6] = test system: ACHN renal
[7] = test system: CAKI-1 renal
[8] = test system: A498 renal
[9] = test system: CCRF-CEM leukemia
[10] = test system: MOLT-4 leukemia

SMILES | growth [1] | growth [2] | growth [3] | growth [4] | growth [5] | growth [6] | growth [7] | growth [8] | growth [9] | growth [10]
C=C(C)Cn1c(SCC(=O)c2cccs2)nc2sc3c(c2c1=O)CCCC3 | 92.3% | 77.1% | 64.5% | 58.6% | 87.5% | 44.3% | 53.8% | 72.1% | 40% | 41.9%
O=C(Nc1ncc(Cc2ccc(Cl)cc2)s1)C1=NCCCCN1 | 110% | 106% | 106% | 84.3% | 108% | 109% | 90.5% | 112% | 101% | 99.4%
C=C1/C(=C\C=C2/CCC[C@]3(C)[C@@H]([C@H](C)CCCC(C)(C)O)CC[C@@H]23)C[C@@H](OC(=O)CBr)C[C@@H]1O | 99.7% | 52.4% | 85.2% | -100% (active) | 88.2% | -29.7% (active) | -30.4% (active) | 86.2% | -50.7% (active) | -52.6% (active)
CC1=C([Se]CC(OC(=O)[C@@H](CO)NC(=O)OC(C)(C)C)C(=O)NCCCCCC(=O)OCc2ccccc2)C(=O)c2ccccc2C1=O (stereo not given in full) | -79.9% (active) | -75.5% (active) | -72.9% (active) | -99.8% (active) | -95.8% (active) | -83.3% (active) | -86.5% (active) | 31.2% | -8.88% (active) | -21.6% (active)
CCOC(=O)c1c(N)sc2cc(O)ccc12 | 110% | 106% | 101% | 83% | 101% | 98.2% | 97.7% | 104% | 111% | 84.5%
Cc1cc(C)n(C(=O)CSc2nc3sc4c(c3c(=O)n2-c2ccccc2)CCCCC4)n1 | 98.3% | 97% | 91.9% | 90.6% | 101% | 100% | 95.2% | 99.5% | 95.5% | 95.2%
COc1ccc(NC(=O)c2ccc(NC3=C(c4ccc(Cl)cc4)C(=O)NC3=O)cc2)cc1 | 70.4% | 84.7% | 88.6% | 64.6% | 82.8% | 85.9% | 83.9% | 87.5% | 85.1% | 52.6%
CCCN1C(=O)N(CCC)C2C1NC(=S)N2/N=C/C=C/c1ccccc1OC (stereo not given) | 49.6% | 51.5% | 38.3% | 39.5% | 57.3% | 41.4% | 26.6% | -5.66% (active) | 10.1% | 27.6%
COc1ccc(/C=N/NC(=O)Cn2nnc3ccccc32)cc1 | 100% | 101% | 86.6% | 77.8% | 111% | 94.6% | 90.4% | 98.4% | 106% | 93%
Cc1cc(N2CCOCC2)nc(N(CCCNc2ccnc3cc(Cl)ccc23)Cc2ccc3c(c2)OCO3)n1 | -18.5% (active) | 3.49% (active) | 21% | -32.3% (active) | -66% (active) | -86.2% (active) | 35.2% | -31.5% (active) | -5.56% (active) | -36.2% (active)
Cc1csc(Nc2nc(-c3cccc(Cl)c3)nc(C(Cl)(Cl)Cl)n2)n1 | 83.7% | 4.21% (active) | 84.1% | 39.6% | 3.91% (active) | -21.7% (active) | 4.29% (active) | -18.6% (active) | 95.5% | 74%
Cc1ccc(C2(C)NC(=O)N(CC(=O)Nc3cccc(C)c3)C2=O)cc1 (stereo not given) | 84.9% | 101% | 100% | 82% | 106% | 98.6% | 112% | 123% | 112% | 80.4%
Cc1ccc(-c2nc(C#N)c(S(=O)(=O)n3nc(C)cc3N)o2)cc1 | 98.3% | 121% | 90.1% | 79.8% | -64.9% (active) | -37.8% (active) | 82% | 76.1% | -18.8% (active) | -38% (active)
CCCC[N+]1(C)CCN=C1Cc1ccccc1 (stereo not given) | 103% | 96.6% | 94.4% | 95.5% | 91.5% | 112% | 95.8% | 97.2% | 83.5% | 94.6%
O=C(O)/C=C\C(=O)Nc1ccc2c(c1)Cc1cc(F)ccc1-2 | 98% | 90.3% | 100% | 81% | 114% | 94.2% | 81.3% | 109% | 110% | 109%
CC/C(=C(/c1ccc(Cl)cc1)c1ccc(OCCCN(C)C)cc1)c1ccc(OC)cc1 | 105% | 91% | 83.3% | 62.5% | 66.7% | 83.6% | 82.3% | 76.3% | 37% | 28.1%
Cc1ccccc1NC(=O)c1sc2nc3c(cc2c1N)CCCC3 | 26.4% | 45.8% | 37.3% | 45.2% | 57.5% | 51.2% | 51% | -3.82% (active) | 20.9% | 27.4%
Cc1cc2c(C(C)C)c(O)c(O)c(/C=N/O)c2c(O)c1-c1c(C)cc2c(C(C)C)c(O)c(O)c(/C=N/O)c2c1O | -10.2% (active) | 27.2% | 43.7% | 24.7% | 0.867% (active) | 24% | 26.6% | 57.2% | 10.1% | -7.59% (active)
COc1cc(C(=O)n2nc(NCCCc3ccccc3)c3cc(N)ccc32)cc(OC)c1OC | 87.6% | 87.3% | 99.3% | 68.6% | 97.7% | 91.3% | 92.6% | 88.7% | 69.4% | 78.6%
C=C1CC[C@@H]2[C@](C)(COC(C)=O)[C@H](OC(C)=O)CC[C@@]2(C)[C@@H]1CC(Nc1ccc(S(=O)(=O)Nc2nccc(C)n2)cc1)C1=CCOC1=O (stereo not given in full) | 40.1% | 79.2% | 25.1% | 33.4% | 83% | -37.2% (active) | 61.4% | 96.8% | -19.2% (active) | -1.85% (active)
COc1cccc2cc(N(C)c3nc(C)nc4c3CCC4)ccc12 | 41% | 56.1% | 17.2% | 38.7% | 58% | 27.3% | 18.4% | -11.4% (active) | 15.2% | 14.8%
